Reference: PubChem BioAssay (NCATS)
Results filed as inconclusive are left out. Entries that show only a call come without a potency. Active and inactive are the calls of the source. Unless noted, the call rests on the fitted dose curve; in most records, active means well fitted curve in the direction sought with a large enough effect; inconclusive means small, poorly fitted or top-dose-only effect, or another doubt; inactive means no such curve, though single readings can be large; an effect the other way counts as inactive or inconclusive.

What was measured:
[1] = Cytotoxicity counterscreen for inhibitors of SARS-CoV-2 cell entry (AID 1645845; calls by dose curve; further: nearly all actives have a fitted effect of over 50% in size); conditions: outcome: dose series up to 57.1 µM unless noted
Outline: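 ATP-content luminescence (ATPLite 1step, 15 min RT) read after 48 h compound exposure of Expi293F cells stably expressing human ACE2; normalized to cells-only wells and media-only wells.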

[2] = Primary qHTS for inhibitors of nuclear receptor binding SET domain protein 2 (NSD2) in an isogenic RCH-ACV NSD2 p.E1099K mutant (9B) (AID 1645876); further: nearly all actives have a fitted effect of over 70% in size
[3] = Primary qHTS for inhibitors of nuclear receptor binding SET domain protein 2 (NSD2) in an RCH-ACV wild type WT cells (2C) (AID 1645877); further: nearly all actives have a fitted effect of over 70% in size
[4] = qHTS for differential inhibitors of proliferation of Plasmodium falciparum line D10 (AID 1877);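 further: parasites grown with compound for 72 h before DNA staining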
[5] = qHTS for differential inhibitors of proliferation of Plasmodium falciparum line HB3 (AID 1886); conditions: Potency: Plasmodium falciparum HB3 proliferation inhibition;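 further: parasites grown with compound for 72 h before SYBR Green readout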
[6] = Quantitative high throughput screen for delayed death inhibitors of the malarial parasite plastid, 48 hour incubation (AID 488752); further: nearly all actives have a fitted effect of over 65% in size
Outline: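 One-generation (48 h) growth assay: a decrease in luciferase signal from an integrated reporter in P. falciparum-infected red cells (0.1% parasitemia, 2% hematocrit) after compound exposure at 37 C indicates parasite inhibition.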

[7] = biological target: Voltage-gated inwardly rectifying potassium channel KCNH2 (Homo sapiens) (UniProt Q12809); assay: qHTS Assay for Small Molecule Inhibitors of the Human hERG Channel Activity (AID 588834);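 further: lower thallium flux fluorescence means stronger hERG block; nearly all actives have a fitted effect of over 50% in size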
Outline: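 Thallium serves as surrogate for K+ influx through BacMam-delivered hERG in U2OS cells. Compounds are added for about 10 minutes after dye loading; stimulation buffer then starts flux, monitored kinetically on FDSS.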

[8] = qHTS for differential inhibitors of proliferation of Plasmodium falciparum line 3D7 (AID 1876)
[9] = qHTS for differential inhibitors of proliferation of Plasmodium falciparum line W2 (AID 1883); conditions: Potency: Plasmodium falciparum W2 proliferation inhibition;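 further: parasites grown with compound for 72 h before lysis and staining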
Potency means the concentration at half of the fitted maximal effect.

Chain of Voltage-gated inwardly rectifying potassium channel KCNH2 (Homo sapiens) (Q12809 whole entry, looked up): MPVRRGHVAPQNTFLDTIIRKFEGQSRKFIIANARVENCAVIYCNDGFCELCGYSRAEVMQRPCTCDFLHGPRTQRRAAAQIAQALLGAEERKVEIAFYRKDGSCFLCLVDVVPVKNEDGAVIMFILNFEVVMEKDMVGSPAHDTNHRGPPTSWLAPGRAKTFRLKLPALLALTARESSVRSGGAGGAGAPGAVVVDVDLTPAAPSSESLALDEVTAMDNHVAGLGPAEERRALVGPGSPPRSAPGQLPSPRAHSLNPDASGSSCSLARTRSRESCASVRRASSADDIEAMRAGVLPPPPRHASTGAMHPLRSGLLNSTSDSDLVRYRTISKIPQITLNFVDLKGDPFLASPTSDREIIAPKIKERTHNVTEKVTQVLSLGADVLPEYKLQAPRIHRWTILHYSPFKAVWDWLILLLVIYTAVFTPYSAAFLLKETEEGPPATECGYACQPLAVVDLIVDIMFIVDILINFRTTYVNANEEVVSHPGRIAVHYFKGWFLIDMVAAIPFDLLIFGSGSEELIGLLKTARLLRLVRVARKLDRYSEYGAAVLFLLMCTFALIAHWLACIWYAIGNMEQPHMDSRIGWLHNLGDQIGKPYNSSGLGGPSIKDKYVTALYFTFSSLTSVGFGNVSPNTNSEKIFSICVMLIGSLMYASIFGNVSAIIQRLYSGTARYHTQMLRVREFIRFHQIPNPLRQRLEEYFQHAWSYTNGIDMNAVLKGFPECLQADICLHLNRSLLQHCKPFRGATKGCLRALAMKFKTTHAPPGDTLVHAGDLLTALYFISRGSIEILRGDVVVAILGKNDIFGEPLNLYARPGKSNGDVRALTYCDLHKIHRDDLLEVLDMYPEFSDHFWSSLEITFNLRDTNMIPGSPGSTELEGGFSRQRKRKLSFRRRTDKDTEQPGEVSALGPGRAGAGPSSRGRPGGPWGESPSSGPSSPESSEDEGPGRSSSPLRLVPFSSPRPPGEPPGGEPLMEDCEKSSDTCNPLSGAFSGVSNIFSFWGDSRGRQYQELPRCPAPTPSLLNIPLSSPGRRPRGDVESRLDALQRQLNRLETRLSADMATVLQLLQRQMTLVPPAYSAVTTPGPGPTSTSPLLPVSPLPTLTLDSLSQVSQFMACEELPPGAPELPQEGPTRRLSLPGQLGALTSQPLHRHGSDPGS

For N#CC(O[C@@H]1O[C@H](CO[C@@H]2O[C@H](CO)[C@@H](O)[C@H](O)[C@H]2O)[C@@H](O)[C@H](O)[C@H]1O)c1ccccc1 (some centres not stated), the Potency [1] was “inactive”, the Potency [2] was “inactive” and the Potency [3] was “inactive”.

For C[C@@]12OC(=O)[C@]1([C@@H](O)[C@@H]1C=CCCC1)NC(=O)[C@@H]2CCCl, the Potency [2] was 118 nM (active) and the Potency [3] was 105 nM (active).

In the case of C[C@@H]1CC[C@@]2(OC1)O[C@H]1C[C@H]3[C@@H]4CC=C5C[C@@H](O[C@@H]6O[C@H](CO)[C@@H](O[C@@H]7O[C@@H](C)[C@H](O)[C@@H](O)[C@H]7O)[C@H](O)[C@H]6O[C@@H]6O[C@@H](C)[C@H](O)[C@@H](O)[C@H]6O)CC[C@]5(C)[C@H]4CC[C@]3(C)[C@H]1[C@@H]2C, the Potency [1] is reported as “inactive”, the Potency [2] is reported as 2350 nM (active) and the Potency [3] is reported as 3320 nM (active).

With CN1C(=O)[C@@H](NC(=O)[C@H](CCC(F)(F)F)[C@H](CCC(F)(F)F)C(N)=O)N=C(c2ccccc2)c2ccccc21 the Potency [1] was “inactive”, the Potency [2] was “inactive” and the Potency [3] was “inactive”.

In the case of C/C=C(\C)C(=O)N[C@@H](c1ccccc1)[C@@H](O)C(=O)O[C@H]1C[C@@]2(O)[C@@H](OC(=O)c3ccccc3)[C@@H]3[C@]4(OC(C)=O)CO[C@@H]4C[C@H](O)[C@@]3(C)C(=O)[C@H](OC(C)=O)C(=C1C)C2(C)C, the Potency [1] is reported as “inactive”, the Potency [2] is reported as 26.3 nM (active) and the Potency [3] is reported as 26.3 nM (active).

With C=C[C@H]1CN2CCC1C[C@@H]2[C@@H](O)c1ccnc2ccccc12 (some centres not stated) the Potency [1] was “inactive”, the Potency [2] was “inactive” and the Potency [3] was “inactive”.

With C[C@@H](C1CC[C@@]2(O)C3=CC(=O)[C@@H]4C[C@@H](O)[C@@H](O)C[C@]4(C)[C@H]3CC[C@]12C)[C@H](O)CCC(C)(C)O (some centres not stated) the Potency [1] was “inactive”, the Potency [2] was “inactive” and the Potency [3] was “inactive”.

In the case of CC1(C)CC[C@]2(NC(=O)C(C)(F)F)CC[C@]3(C)[C@H](C(=O)C=C4[C@@]5(C)C=C(C#N)C(=O)C(C)(C)[C@@H]5CC[C@]43C)[C@@H]2C1, the Potency [3] is reported as 7420 nM (active).

For CO[C@H]1CCC(O[C@H]2C[C@H]([C@]3(C)CC[C@]4(C[C@H](O)[C@@H](C)[C@@H]([C@@H](C)/C=C(\C)C(=O)[C@H](C)C[C@H](C)C(=O)O)O4)O3)O[C@]3(O[C@@H]([C@H]4O[C@@](O)(CO)[C@H](C)C[C@@H]4C)C[C@@H]3C)[C@@H]2C)O[C@@H]1C (some centres not stated), the Potency [1] was “inactive” and the Potency [2] was 209 nM (active).

In the case of CC(C)(O)/C=C\C(=O)[C@](C)(O)[C@H]1[C@H](O)C[C@]2(C)[C@@H]3CC=C4[C@@H](C=C(O)C(=O)C4(C)C)[C@]3(C)C(=O)C[C@@]12C, the Potency [2] is reported as 52.5 nM (active) and the Potency [3] is reported as 46.8 nM (active).

For O=C(O)CNC(=O)C1C(=O)N(C2CCCCC2)C(=O)N(C2CCCCC2)C1=O, the Potency [1] was “inactive” and the Potency [2] was “inactive”.

With COC(=O)[C@]12CCC(C)(C)C[C@H]1[C@H]1C(=O)C=C3[C@@]4(C)C=C(C#N)C(=O)C(C)(C)[C@@H]4CC[C@@]3(C)[C@]1(C)CC2 the Potency [1] was 2820 nM (active) and the Potency [3] was 5900 nM (active).

With Cn1c(COP(=O)(NCCBr)NCCBr)cnc1[N+](=O)[O-] the Potency [1] was “inactive” and the Potency [3] was 18600 nM (active).

In the case of CC(N[C@H]1C[C@@H]1c1ccccc1)c1ccc2c(c1)OCCO2 (some centres not stated), the Potency [1] is reported as “inactive”, the Potency [2] is reported as “inactive” and the Potency [3] is reported as “inactive”.

In the case of CC(C)[C@]12O[C@H]1[C@@H]1O[C@@]13[C@@]1(C)CCC4=C(COC4=O)[C@@H]1C[C@@H]1O[C@@]13C2=O, the Potency [1] is reported as “inactive”, the Potency [2] is reported as 37.2 nM (active) and the Potency [3] is reported as 33.2 nM (active).

With CC(C)(NC(=O)O[C@@H]1CN2CCC1CC2)c1csc(-c2ccc(F)cc2)n1 the Potency [1] was “inactive”.

With CCCC[N+]1(C)C2CC(OC(=O)C(CO)c3ccccc3)CC1C1OC12 (configuration not stated) the Potency [4] was “inactive”, the Potency [5] was “inactive” and the Potency [6] was “inactive”. For the same compound, the Potency [7] was “inactive”.

In the case of Nc1ncnc2c1ncn2[C@@H]1O[C@H](COP(=O)(O)CP(=O)(O)OP(=O)(O)O)[C@H](O)[C@H]1O, the Potency [8] is reported as “inactive”, the Potency [4] is reported as “inactive” and the Potency [9] is reported as “inactive”. The Potency [5] was “inactive”, the Potency [6] was “inactive” and the Potency [7] was “inactive”.

With CC(C)(O)C1C2OC(=O)C1[C@]1(O)C[C@H]3O[C@]34C(=O)O[C@H]2[C@]14C (some centres not stated) (tested in a mixture with another compound) the Potency [8] was “inactive”, the Potency [4] was “inactive” and the Potency [9] was “inactive”. The Potency [5] was “inactive” and the Potency [6] was “inactive”.

For CCCCN1C2CCC1CC(OC(c1ccc(F)cc1)c1ccc(F)cc1)C2 (configuration not stated), the Potency [8] was 891 nM (active), the Potency [4] was 2240 nM (active) and the Potency [9] was 631 nM (active). The Potency [5] was 1000 nM (active), the Potency [6] was 7380 nM (active) and the Potency [7] was 89.1 nM (active).

With C=CCN1CC[C@@]2(C)c3cc(O)ccc3CC1[C@@H]2C the Potency [4] was 12600 nM (active), the Potency [9] was 6310 nM (active) and the Potency [6] was “inactive”. The Potency [7] was “inactive”.

In the case of CCCN(CCC)[C@@H]1CCc2c(F)ccc(O)c2C1, the Potency [8] is reported as 1580 nM (active), the Potency [4] is reported as 2240 nM (active) and the Potency [9] is reported as 891 nM (active). The Potency [5] was 1410 nM (active), the Potency [6] was 2620 nM (active) and the Potency [7] was “inactive”.

With CC1Cc2cc3c(cc2C(c2ccc(N)cc2)=NN1)OCO3 (configuration not stated) the Potency [4] was “inactive”, the Potency [9] was 2240 nM (active) and the Potency [6] was “inactive”.

For NNCc1cccc(O)c1, the Potency [8] was 12600 nM (active), the Potency [4] was 14100 nM (active) and the Potency [9] was 12600 nM (active). The Potency [5] was 14100 nM (active), the Potency [6] was 7380 nM (active) and the Potency [7] was “inactive”.

With COc1ccc2c3c1O[C@H]1C(=O)CC[C@@]4(O)C(C2)N(CC2CC2)CCC314 (some centres not stated) the Potency [8] was “inactive”, the Potency [4] was “inactive” and the Potency [9] was 11200 nM (active). For the same compound, the Potency [5] was “inactive” and the Potency [6] was “inactive”.

In the case of NCC#Cc1ccccc1, the Potency [8] is reported as “inactive”, the Potency [4] is reported as “inactive” and the Potency [9] is reported as 12600 nM (active). For the same compound, the Potency [5] was “inactive”, the Potency [6] was “inactive” and the Potency [7] was “inactive”.

For CCCN1CCCC(c2cccc(O)c2)C1 (configuration not stated), the Potency [8] was “inactive”, the Potency [4] was “inactive” and the Potency [9] was 8910 nM (active). For the same compound, the Potency [5] was “inactive”, the Potency [6] was “inactive” and the Potency [7] was “inactive”.

For CCN(CC)C(=O)N[C@@H]1C[C@@H]2c3cccc4[nH]cc(c34)C[C@H]2N(C)C1, the Potency [8] was 398 nM (active), the Potency [9] was 891 nM (active) and the Potency [5] was 891 nM (active).

With C[C@H]1C2Cc3ccc(O)cc3[C@]1(C)CCN2CC1CC1 the Potency [8] was “inactive”, the Potency [4] was “inactive” and the Potency [9] was 2820 nM (active). The Potency [5] was “inactive”, the Potency [6] was “inactive” and the Potency [7] was “inactive”.

For C/C1=C/C[C@@H](/C(C)=C/c2csc(C)n2)OC(=O)C[C@H](O)C(C)(C)C(=O)[C@H](C)[C@@H](O)[C@@H](C)CCC1, the Potency [1] was “inactive”, the Potency [2] was 52.5 nM (active) and the Potency [3] was 41.7 nM (active).
